Calls of active or inactive are those of the source.
How the values were obtained:
[1] = test system: PRMT1 (protein arginine N-methyltransferase 1); assay: small molecules binding arginine methyltransferase PRMT1 – biochemical, small-molecule microarray, 635 nm fluorescence, primary screen (AID 1088); conditions: higher = more signal;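 also: binding of Prmt1 protein to compounds spotted on small-molecule microarray slides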
[2] = growth effects on S. cerevisiae YJM789 – YJM789 clinical isolate, OD600, 24 h, basal, primary screen (AID 1089); conditions: higher = more signal, called active from +8 up or from −8 down;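 also: growth of clinical yeast isolate S. cerevisiae YJM 789 seeded 1000 cells per well; test concentration not given here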
[3] = S. pombe growth modifiers, basal conditions – strain 972, OD600, 24 h, no modulator, primary screen (AID 1090);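 also: basal condition with compound alone and no growth modifier present; test concentration not given here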; conditions: S. pombe 972 growth, higher = more signal, called active from +8 up or from −8 down
[4] = budding yeast growth modifiers under rapamycin – strain BY4716, OD600, 96 h, primary screen (AID 1091); also: test concentration not given here; conditions: S. cerevisiae BY4716 + rapamycin, higher = more signal, called active from +8 up or from −8 down
[5] = target: Torsin-1A-interacting protein 2 (Homo sapiens) (UniProt Q8NFQ8); assay: small molecules binding lysate-expressed LULL1 – cell lysate, human LULL1 lysate, 635/667 nm fluorescence, primary screen (AID 1092); conditions: small-molecule microarray, hLULL1 lysate binding, 635 nm fluorescence; higher = more signal;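 also: probe is lysate of COS7 cells overexpressing human LULL1; score merges per-feature 667 nm fluorescence with signal-to-noise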
Chain of Torsin-1A-interacting protein 2 (Homo sapiens) (Q8NFQ8 whole entry, looked up): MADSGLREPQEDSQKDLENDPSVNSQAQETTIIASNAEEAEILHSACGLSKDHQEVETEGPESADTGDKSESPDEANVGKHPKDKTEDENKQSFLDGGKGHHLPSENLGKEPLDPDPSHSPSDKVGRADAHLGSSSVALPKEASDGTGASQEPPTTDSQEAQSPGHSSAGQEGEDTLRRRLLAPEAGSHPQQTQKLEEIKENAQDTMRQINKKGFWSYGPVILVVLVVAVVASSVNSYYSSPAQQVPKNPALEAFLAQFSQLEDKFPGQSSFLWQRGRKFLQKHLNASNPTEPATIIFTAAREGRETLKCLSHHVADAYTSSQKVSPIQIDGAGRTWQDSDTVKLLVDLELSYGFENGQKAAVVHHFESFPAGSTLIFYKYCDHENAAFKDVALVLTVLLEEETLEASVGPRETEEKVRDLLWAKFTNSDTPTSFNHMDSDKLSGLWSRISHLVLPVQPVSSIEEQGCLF

[6] = optical density change of DRC41 E. coli – strain DRC41, OD650, 24 h, E. coli filamentation project, primary screen (AID 1093);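 also: MC1000 strain lacking acrAB efflux and sulA so SOS filamentation is blocked; test concentration not given here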; conditions: E. coli DRC41 growth, higher = more signal, called active from +8 up or from −8 down
[7] = probe aLefty2 binding to arrayed compounds – biochemical, biotinylated probe, 635/667 nm fluorescence, primary screen (AID 1094); conditions: small-molecule microarray, higher = more signal;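 also: score merges spot fluorescence near 667 nm with spot signal-to-noise ratio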
[8] = test system: Noggin (protein binding on small-molecule microarray); assay: small molecules binding Noggin protein – biochemical, 635/667 nm fluorescence, primary screen (AID 1095); conditions: 635 nm fluorescence, higher = more signal;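 also: score merges 667 nm feature fluorescence with signal to noise over triplicate slides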
[9] = target: Neurogenic locus notch homolog protein 3 (Homo sapiens) (UniProt Q9UM47); assay: small molecules binding NOTCH3 protein – biochemical, 635/667 nm fluorescence, primary screen (AID 1096); conditions: small-molecule microarray, 635 nm fluorescence, higher = more signal
Chain of Neurogenic locus notch homolog protein 3 (Homo sapiens) (Q9UM47 whole entry, looked up): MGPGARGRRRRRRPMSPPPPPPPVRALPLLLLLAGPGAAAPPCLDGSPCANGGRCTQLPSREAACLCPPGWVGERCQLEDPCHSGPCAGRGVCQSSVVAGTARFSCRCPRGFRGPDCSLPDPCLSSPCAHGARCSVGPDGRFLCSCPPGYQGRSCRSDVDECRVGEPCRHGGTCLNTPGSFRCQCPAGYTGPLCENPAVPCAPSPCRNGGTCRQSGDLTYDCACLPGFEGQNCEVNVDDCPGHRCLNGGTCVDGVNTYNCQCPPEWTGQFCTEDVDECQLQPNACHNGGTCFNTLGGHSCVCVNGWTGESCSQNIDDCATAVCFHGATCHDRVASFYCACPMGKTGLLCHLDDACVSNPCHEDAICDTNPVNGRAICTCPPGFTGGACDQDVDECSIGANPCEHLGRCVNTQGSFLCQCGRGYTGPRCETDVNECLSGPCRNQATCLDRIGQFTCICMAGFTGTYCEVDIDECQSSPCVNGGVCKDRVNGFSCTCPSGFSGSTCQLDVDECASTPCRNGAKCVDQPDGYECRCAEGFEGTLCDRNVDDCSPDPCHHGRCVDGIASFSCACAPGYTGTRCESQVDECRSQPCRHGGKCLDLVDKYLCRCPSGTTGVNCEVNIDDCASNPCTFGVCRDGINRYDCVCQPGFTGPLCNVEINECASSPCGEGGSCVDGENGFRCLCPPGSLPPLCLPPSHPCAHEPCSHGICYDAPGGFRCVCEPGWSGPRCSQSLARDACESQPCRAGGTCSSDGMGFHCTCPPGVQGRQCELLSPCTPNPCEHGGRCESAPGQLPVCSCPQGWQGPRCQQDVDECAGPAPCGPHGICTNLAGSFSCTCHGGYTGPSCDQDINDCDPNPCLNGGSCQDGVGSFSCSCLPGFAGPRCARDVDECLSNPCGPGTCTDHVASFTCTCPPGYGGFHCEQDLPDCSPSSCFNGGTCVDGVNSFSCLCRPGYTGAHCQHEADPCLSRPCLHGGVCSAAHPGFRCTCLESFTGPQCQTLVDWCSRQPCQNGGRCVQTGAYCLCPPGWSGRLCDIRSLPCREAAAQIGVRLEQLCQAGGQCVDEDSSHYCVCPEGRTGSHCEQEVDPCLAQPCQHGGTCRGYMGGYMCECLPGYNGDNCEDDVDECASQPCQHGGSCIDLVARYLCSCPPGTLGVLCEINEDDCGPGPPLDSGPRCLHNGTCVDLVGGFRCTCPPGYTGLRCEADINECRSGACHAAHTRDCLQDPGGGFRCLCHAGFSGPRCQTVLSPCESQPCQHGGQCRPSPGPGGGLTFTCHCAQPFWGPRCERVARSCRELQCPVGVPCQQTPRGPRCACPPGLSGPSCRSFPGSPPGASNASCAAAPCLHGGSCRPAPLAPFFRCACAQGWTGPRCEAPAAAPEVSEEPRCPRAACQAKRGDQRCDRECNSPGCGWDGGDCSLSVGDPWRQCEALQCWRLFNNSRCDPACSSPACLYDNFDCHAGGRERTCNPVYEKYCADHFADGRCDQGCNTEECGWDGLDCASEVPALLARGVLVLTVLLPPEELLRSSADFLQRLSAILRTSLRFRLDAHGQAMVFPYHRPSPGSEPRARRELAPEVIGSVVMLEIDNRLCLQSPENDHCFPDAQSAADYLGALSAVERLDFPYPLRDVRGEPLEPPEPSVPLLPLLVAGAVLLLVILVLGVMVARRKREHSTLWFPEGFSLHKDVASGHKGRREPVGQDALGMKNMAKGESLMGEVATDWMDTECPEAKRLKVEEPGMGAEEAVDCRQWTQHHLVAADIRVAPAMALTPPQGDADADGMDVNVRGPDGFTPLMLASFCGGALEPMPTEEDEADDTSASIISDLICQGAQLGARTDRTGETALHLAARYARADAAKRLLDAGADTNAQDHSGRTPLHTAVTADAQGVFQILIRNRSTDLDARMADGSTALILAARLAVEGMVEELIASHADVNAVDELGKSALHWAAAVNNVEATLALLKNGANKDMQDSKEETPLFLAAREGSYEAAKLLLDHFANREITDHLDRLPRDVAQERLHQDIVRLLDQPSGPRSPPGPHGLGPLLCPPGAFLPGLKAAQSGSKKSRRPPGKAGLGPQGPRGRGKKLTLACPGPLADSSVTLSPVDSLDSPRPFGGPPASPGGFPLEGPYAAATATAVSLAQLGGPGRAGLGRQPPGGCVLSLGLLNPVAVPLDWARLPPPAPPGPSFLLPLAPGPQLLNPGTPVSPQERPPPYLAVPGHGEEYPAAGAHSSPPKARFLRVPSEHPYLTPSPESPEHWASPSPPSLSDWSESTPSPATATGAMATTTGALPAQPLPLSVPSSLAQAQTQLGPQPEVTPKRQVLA

[10] = probe aEGFR binding to arrayed compounds – biochemical, biotinylated probe, 635/667 nm fluorescence, primary screen (AID 1097); conditions: small-molecule microarray, higher = more signal;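 also: probe is a biotinylated anti-EGFR antibody binding compounds printed on slides; score combines fluorescence near 667 nm and signal to noise of each spot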
[11] = test system: Plasmodium falciparum Sir2 (PF13_0152, Sir2A); assay: Plasmodium falciparum Sir2A binding compounds – biochemical, small-molecule microarray, 635 nm fluorescence, primary screen (AID 1098); conditions: fluorescence 635 nm, higher = more signal;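 also: score merges spot fluorescence intensity with its signal-to-noise ratio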
[12] = probe aDKK1 binding to arrayed compounds – biochemical, biotinylated probe, 635/667 nm fluorescence, primary screen (AID 1099); conditions: small-molecule microarray, higher = more signal;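 also: score merges 667nm spot fluorescence with signal to noise across triplicate slides; reference of the scale not given here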
[13] = probe aCHRDL2 binding to arrayed compounds – biochemical, biotinylated probe, 635/667 nm fluorescence, primary screen (AID 1100); conditions: small-molecule microarray, higher = more signal
[14] = change in splice reporter luminescence, either direction, cell-based, HEK293, spliceosome inhibition project, primary screen (AID 1101); conditions: HEK293 splicing luciferase reporter, 24 h, higher = more signal, called active from +8 up or from −8 down;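 also: HEK293 cells carrying a splicing-competent luciferase reporter gene; test concentration not given here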
[15] = target: Fibroblast growth factor 10 (Homo sapiens) (UniProt O15520); assay: compounds binding fibroblast growth factor 10 – biochemical, small-molecule microarray, 635 nm fluorescence, primary screen (AID 1102); conditions: FGF10 binding, fluorescence 635 nm, higher = more signal
Chain of Fibroblast growth factor 10 (Homo sapiens) (O15520 whole entry, looked up): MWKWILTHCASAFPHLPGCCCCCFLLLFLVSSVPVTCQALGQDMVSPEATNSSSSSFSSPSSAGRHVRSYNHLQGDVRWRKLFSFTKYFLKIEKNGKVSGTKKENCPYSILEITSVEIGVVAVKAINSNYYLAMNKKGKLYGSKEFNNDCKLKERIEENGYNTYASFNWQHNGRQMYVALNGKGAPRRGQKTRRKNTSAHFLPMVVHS

[16] = test system: glycogen synthase kinase-3 (GSK3A per assay name; protocol says GSK3B); assay: compounds binding glycogen synthase kinase-3 – biochemical, small-molecule microarray, 635 nm fluorescence, GSK3A, primary screen (AID 1103); conditions: fluorescence 635 nm, higher = more signal; also: the record names both GSK3A and GSK3B
[17] = target: Epidermal growth factor receptor (Homo sapiens) (UniProt P00533); assay: compounds binding epidermal growth factor receptor – biochemical, small-molecule microarray, 635 nm fluorescence, primary screen (AID 1104); conditions: EGFR binding, higher = more signal;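 also: score merges 667 nm emission intensity with spot signal to noise over triplicate slides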
Chain of Epidermal growth factor receptor (Homo sapiens) (P00533 whole entry, looked up): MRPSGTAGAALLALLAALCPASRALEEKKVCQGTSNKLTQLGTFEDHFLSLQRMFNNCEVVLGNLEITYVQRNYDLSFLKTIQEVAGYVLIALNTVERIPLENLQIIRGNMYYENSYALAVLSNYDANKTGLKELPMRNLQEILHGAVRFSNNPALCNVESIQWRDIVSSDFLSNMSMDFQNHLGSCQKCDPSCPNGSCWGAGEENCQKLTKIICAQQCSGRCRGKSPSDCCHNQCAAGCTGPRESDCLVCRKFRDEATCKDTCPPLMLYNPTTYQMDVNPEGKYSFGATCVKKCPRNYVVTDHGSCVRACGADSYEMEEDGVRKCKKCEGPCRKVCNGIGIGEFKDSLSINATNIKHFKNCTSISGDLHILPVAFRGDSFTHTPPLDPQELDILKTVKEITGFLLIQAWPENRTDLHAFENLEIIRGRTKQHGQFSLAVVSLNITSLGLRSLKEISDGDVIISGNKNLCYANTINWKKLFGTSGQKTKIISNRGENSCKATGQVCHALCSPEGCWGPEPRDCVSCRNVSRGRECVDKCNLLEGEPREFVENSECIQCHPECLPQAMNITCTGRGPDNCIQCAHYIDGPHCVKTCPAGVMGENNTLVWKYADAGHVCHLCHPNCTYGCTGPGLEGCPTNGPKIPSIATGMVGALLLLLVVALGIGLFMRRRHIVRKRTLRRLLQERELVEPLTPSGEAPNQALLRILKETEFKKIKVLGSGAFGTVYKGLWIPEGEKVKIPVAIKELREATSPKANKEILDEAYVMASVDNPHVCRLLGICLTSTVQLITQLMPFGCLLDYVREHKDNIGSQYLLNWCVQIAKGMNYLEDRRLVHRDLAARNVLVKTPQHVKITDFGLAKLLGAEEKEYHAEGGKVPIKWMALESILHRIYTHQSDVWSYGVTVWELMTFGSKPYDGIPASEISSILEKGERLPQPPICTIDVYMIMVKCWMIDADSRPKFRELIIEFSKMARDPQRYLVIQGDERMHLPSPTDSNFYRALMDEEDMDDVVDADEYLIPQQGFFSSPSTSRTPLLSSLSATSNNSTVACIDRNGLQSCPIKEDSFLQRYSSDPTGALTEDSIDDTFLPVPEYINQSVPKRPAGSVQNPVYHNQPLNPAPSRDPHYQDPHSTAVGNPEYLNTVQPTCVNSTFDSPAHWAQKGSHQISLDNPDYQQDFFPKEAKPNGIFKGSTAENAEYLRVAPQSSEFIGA

[18] = target: Follistatin-related protein 3 (Homo sapiens) (UniProt O95633); assay: compounds binding follistatin-related protein 3 – biochemical, small-molecule microarray, 635 nm fluorescence, primary screen (AID 1105); conditions: FSTL3 binding, higher = more signal;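 also: score merges emission near 667 nm and signal to noise per printed spot across three slides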
Chain of Follistatin-related protein 3 (Homo sapiens) (O95633 whole entry, looked up): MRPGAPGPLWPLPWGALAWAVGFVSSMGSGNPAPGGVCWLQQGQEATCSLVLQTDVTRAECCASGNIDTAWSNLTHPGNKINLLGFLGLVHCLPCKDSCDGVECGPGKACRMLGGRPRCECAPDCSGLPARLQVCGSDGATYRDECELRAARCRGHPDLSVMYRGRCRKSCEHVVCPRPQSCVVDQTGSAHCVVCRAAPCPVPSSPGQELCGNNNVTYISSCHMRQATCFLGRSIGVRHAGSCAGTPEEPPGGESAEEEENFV

[19] = target: Dickkopf-related protein 1 (Homo sapiens) (UniProt O94907); assay: small molecules binding DKK1 protein – biochemical, small-molecule microarray, 635 nm fluorescence scan, primary screen (AID 1106); conditions: higher = more signal;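 also: score merges emission near 667 nm with signal to noise over three replicate slides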
Chain of Dickkopf-related protein 1 (Homo sapiens) (O94907 whole entry, looked up): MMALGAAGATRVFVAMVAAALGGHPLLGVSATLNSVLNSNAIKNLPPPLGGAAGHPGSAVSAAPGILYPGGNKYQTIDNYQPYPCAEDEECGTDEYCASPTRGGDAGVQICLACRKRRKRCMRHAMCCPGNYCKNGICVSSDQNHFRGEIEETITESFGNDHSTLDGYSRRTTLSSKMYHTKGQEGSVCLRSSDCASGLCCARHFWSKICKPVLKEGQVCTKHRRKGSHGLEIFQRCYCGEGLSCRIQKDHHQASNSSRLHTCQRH

[20] = test system: Inhibin beta A chain (activin A); assay: small molecules binding activin A – biochemical, small-molecule microarray, 635 nm fluorescence scan, primary screen (AID 1107); conditions: INHBA, higher = more signal;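 also: mouse activin A protein probed at 4.33 µg/mL on printed slides; score merges bound-protein fluorescence near 667 nm with spot signal-to-noise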

## C=CCC(OC(C)=O)[C@@H]1[C@@H](N(Cc2ccc(-c3cccc(C(F)(F)F)c3)o2)C(=O)c2ccc(-c3ccccc3)cc2)c2cc(OCCCO)ccc2N1C(=O)c1ccc2ccccc2c1 (stereo not given in full)
[1]
  composite z-score: -1.39
[2]
  z-score: 0.729 (inactive)
[3]
  z-score: 1.16 (inactive)
[4]
  z-score: 0.136 (inactive)
[5]
  composite z-score: 0.254
[6]
  z-score: -0.28 (inactive)
[7]
  composite z-score: -0.0485
[8]
  composite z-score: 0.28
[9]
  composite z-score: 0.461
[10]
  composite z-score: -0.0828
[11]
  composite z-score: 0.194
[12]
  composite z-score: -0.151
[13]
  composite z-score: 0.397
[14]
  z-score: 0.697 (inactive)
[15]
  composite z-score: 0.225
[16]
  composite z-score: 0.099
[17]
  composite z-score: 0.1
[18]
  composite z-score: 0.695
[19]
  composite z-score: 0.15
[20]
  composite z-score: 1.22

## COc1ccc(C(O)C2C=CC3C(=O)N(c4ccccc4)C(=O)C3N2Nc2ccc([N+](=O)[O-])cc2)c2ccccc12 (stereo not given)
[1]
  composite z-score: 1.53
[2]
  z-score: -0.861 (inactive)
[3]
  z-score: 1.68 (inactive)
[4]
  z-score: 2.3 (inactive)
[5]
  composite z-score: 3.38
[6]
  z-score: -0.824 (inactive)
[7]
  composite z-score: 0.0798
[8]
  composite z-score: -0.268
[9]
  composite z-score: 1.07
[10]
  composite z-score: -0.0076
[11]
  composite z-score: 1.2
[12]
  composite z-score: 0.662
[13]
  composite z-score: 0.88
[14]
  z-score: -0.707 (inactive)
[15]
  composite z-score: 0.981
[16]
  composite z-score: 1.32
[17]
  composite z-score: 0.385
[18]
  composite z-score: 1
[19]
  composite z-score: 0.226
[20]
  composite z-score: 0.642

## CCOc1cc(C(O)C2C=CC3C(=O)N(c4ccccc4)C(=O)C3N2Nc2ccccc2F)ccc1O (stereo not given)
[1]
  composite z-score: 0.196
[2]
  z-score: 1.54 (inactive)
[3]
  z-score: -0.428 (inactive)
[4]
  z-score: 1.81 (inactive)
[5]
  composite z-score: 3.01
[6]
  z-score: -0.199 (inactive)
[7]
  composite z-score: 0.615
[8]
  composite z-score: -0.596
[9]
  composite z-score: 0.0983
[10]
  composite z-score: 0.561
[11]
  composite z-score: 1.53
[12]
  composite z-score: 1.42
[13]
  composite z-score: 0.762
[14]
  z-score: 0.101 (inactive)
[15]
  composite z-score: 0.208
[16]
  composite z-score: -0.186
[17]
  composite z-score: 0.232
[18]
  composite z-score: -0.271
[19]
  composite z-score: -0.344
[20]
  composite z-score: 0.604

## CO[C@H]1O[C@H](CO)[C@@H](OC(=O)Nc2ccccc2)[C@H](OC(=O)Nc2ccccc2)[C@H]1OC(=O)Nc1ccccc1
[1]
  composite z-score: 1.43
[2]
  z-score: 1.55 (inactive)
[3]
  z-score: 0.759 (inactive)
[4]
  z-score: 0.997 (inactive)
[5]
  composite z-score: 3.49
[6]
  z-score: 0.758 (inactive)
[7]
  composite z-score: -0.134
[8]
  composite z-score: 0.772
[9]
  composite z-score: 0.814
[10]
  composite z-score: -0.0978
[11]
  composite z-score: 1.48
[12]
  composite z-score: -0.0074
[13]
  composite z-score: -0.0165
[14]
  z-score: -0.405 (inactive)
[15]
  composite z-score: 1.48
[16]
  composite z-score: 1.25
[17]
  composite z-score: 0.0428
[18]
  composite z-score: 0.41
[19]
  composite z-score: 0.183
[20]
  composite z-score: 0.232

## CN(C)CCCC[C@@H]1NC(=O)[C@@H]2C[C@H](C(=O)NCCCCCCNC(=O)CS)[C@H](c3ccc(O)cc3)N2C1=O
[1]
  composite z-score: 1.33
[2]
  z-score: -0.378 (inactive)
[3]
  z-score: -0.472 (inactive)
[4]
  z-score: 0.0236 (inactive)
[5]
  composite z-score: 2.79
[6]
  z-score: -0.744 (inactive)
[7]
  composite z-score: -0.269
[8]
  composite z-score: 1.13
[9]
  composite z-score: 0.65
[10]
  composite z-score: 0.123
[11]
  composite z-score: 0.73
[12]
  composite z-score: -0.165
[13]
  composite z-score: -0.294
[14]
  z-score: 1.06 (inactive)
[15]
  composite z-score: 1.34
[16]
  composite z-score: 1.24
[17]
  composite z-score: 0.954
[18]
  composite z-score: 0.997
[19]
  composite z-score: 1.31
[20]
  composite z-score: 0.277

## C=CCC(OC(C)=O)[C@@H]1[C@@H](N(Cc2cccc3ccccc23)C(=O)c2ccc(-c3ccccc3)cc2)c2cc(OCCCO)ccc2N1C(=O)Cc1ccc2ccccc2c1 (stereo not given in full)
[1]
  composite z-score: 0.157
[2]
  z-score: -0.616 (inactive)
[3]
  z-score: 0.072 (inactive)
[4]
  z-score: -0.26 (inactive)
[5]
  composite z-score: 0.893
[6]
  z-score: -0.741 (inactive)
[7]
  composite z-score: -0.145
[8]
  composite z-score: -0.109
[9]
  composite z-score: 0.397
[10]
  composite z-score: -0.112
[11]
  composite z-score: -0.121
[12]
  composite z-score: -0.0459
[13]
  composite z-score: 0.428
[14]
  z-score: -1.08 (inactive)
[15]
  composite z-score: -0.179
[16]
  composite z-score: -0.328
[17]
  composite z-score: -0.0303
[18]
  composite z-score: 0.228
[19]
  composite z-score: -0.624
[20]
  composite z-score: 0.45

## C=C(COC)/C(=C/C[C@@H](OC(C)=O)c1ccccc1OCCO)c1cnc2ccccc2c1
[1]
  composite z-score: 1.56
[2]
  z-score: 0.27 (inactive)
[3]
  z-score: -0.614 (inactive)
[4]
  z-score: -0.112 (inactive)
[5]
  composite z-score: 0.895
[6]
  z-score: 0.359 (inactive)
[7]
  composite z-score: -0.154
[8]
  composite z-score: 1.64
[9]
  composite z-score: 1.09
[10]
  composite z-score: -0.0828
[11]
  composite z-score: 1.24
[12]
  composite z-score: -0.151
[13]
  composite z-score: -0.112
[14]
  z-score: 0.617 (inactive)
[15]
  composite z-score: 1.39
[16]
  composite z-score: 0.344
[17]
  composite z-score: 0.26
[18]
  composite z-score: 1.44
[19]
  composite z-score: 0.336
[20]
  composite z-score: 1.78

## CN(C)CCCCNC(=O)[C@H]1C[C@H]2C(=O)N3CCC[C@H]3C(=O)N2[C@H]1c1cccc(OCCO)c1
[1]
  composite z-score: 1.1
[2]
  z-score: 0.752 (inactive)
[3]
  z-score: 1.68 (inactive)
[4]
  z-score: 0.751 (inactive)
[5]
  composite z-score: 3.09
[6]
  z-score: -0.101 (inactive)
[7]
  composite z-score: 0.0164
[8]
  composite z-score: 0.866
[9]
  composite z-score: 0.476
[10]
  composite z-score: -0.0968
[11]
  composite z-score: 1.67
[12]
  composite z-score: 0.0092
[13]
  composite z-score: 0.833
[14]
  z-score: -0.0803 (inactive)
[15]
  composite z-score: 0.425
[16]
  composite z-score: 0.676
[17]
  composite z-score: -0.497
[18]
  composite z-score: -0.0327
[19]
  composite z-score: -0.0023
[20]
  composite z-score: 0.0098

## CC1CC/C=C\[C@H]2OC34C=CCN(c5ccc(Cl)cc5)C(=O)[C@H]3N(CCCCCCO)C(=O)[C@]4(C)C2C(=O)O1 (stereo not given in full)
[1]
  composite z-score: -0.106
[2]
  z-score: -0.0412 (inactive)
[3]
  z-score: -0.884 (inactive)
[4]
  z-score: 0.187 (inactive)
[5]
  composite z-score: 0.995
[6]
  z-score: 0.206 (inactive)
[7]
  composite z-score: -0.233
[8]
  composite z-score: -0.914
[9]
  composite z-score: -0.277
[10]
  composite z-score: -0.314
[11]
  composite z-score: 0.597
[12]
  composite z-score: -0.13
[13]
  composite z-score: 0.747
[14]
  z-score: 0.104 (inactive)
[15]
  composite z-score: -0.533
[16]
  composite z-score: -0.594
[17]
  composite z-score: -0.726
[18]
  composite z-score: -0.931
[19]
  composite z-score: -1.43
[20]
  composite z-score: 0.0845

## CC(C)N1C(=O)c2ccccc2[C@](C)(C(=O)NCC(F)(F)F)[C@@H]1c1ccc(CO)cc1
[1]
  composite z-score: -0.42
[2]
  z-score: -0.337 (inactive)
[3]
  z-score: -0.837 (inactive)
[4]
  z-score: -0.674 (inactive)
[5]
  composite z-score: 1.64
[6]
  z-score: 0.537 (inactive)
[7]
  composite z-score: 0.146
[8]
  composite z-score: -1.4
[9]
  composite z-score: -0.445
[10]
  composite z-score: -0.179
[11]
  composite z-score: 0.0632
[12]
  composite z-score: 0.698
[13]
  composite z-score: 1.06
[14]
  z-score: 0.88 (inactive)
[15]
  composite z-score: -1.28
[16]
  composite z-score: -0.907
[17]
  composite z-score: -0.333
[18]
  composite z-score: -0.961
[19]
  composite z-score: -0.693
[20]
  composite z-score: 0.177
